Bioassay records deposited in PubChem by National Center for Advancing Translational Sciences (NCATS).
GoLoco inh red: RGS12 GoLoco-Gai1 interaction inhibition; P63096; Gai1:RGS12 GoLoco peptide FP, rhodamine, 10 min; Potency, µM (top dose mostly 61.6 µM), usual class: inhibitors; actives 0.44% (n = 230,000); active = well fitted inhibition curve with a large enough effect, not every such curve was filed as active; inactive = no such curve, though single readings can be large or run the other way; note: nearly all actives have a fitted effect of over 30% in size
Vif-A3G inh: inhibitors of Vif-APOBEC3G interaction | Potency, µM (top dose mostly 46.1 µM), usual class: inhibitors | actives 0.076% (n = 410,000) | HeLa A3G-eYFP + Vif (tagged APOBEC3G with the HIV-1 protein that degrades it), YFP fluorescence, overnight | Q9HC16 | AID 602310; note: nearly all actives have a fitted effect of over 60% in size
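HeLa cells stably expressing Vif and C-terminally eYFP-tagged A3G, seeded overnight at 37 deg C, then exposed to compound by pintool overnight at 37 deg C. Rise in yellow fluorescence (Ex 488/Em 500-530, Acumen) marks blocked Vif-driven A3G degradation.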
PKM2 activator: activators of human pyruvate kinase M2; purified PKM2, Kinase-Glo ATP luminescence, activation; response scale: 0% is enzyme alone, no compound; P14618; Potency, µM (titrated, usually from 57.5 µM), most hits filed as activators; actives 0.34% (n = 260,000); AID 1631; note: nearly all actives have a fitted effect of over 55% in size
Target sequence (P14618 whole entry, looked up): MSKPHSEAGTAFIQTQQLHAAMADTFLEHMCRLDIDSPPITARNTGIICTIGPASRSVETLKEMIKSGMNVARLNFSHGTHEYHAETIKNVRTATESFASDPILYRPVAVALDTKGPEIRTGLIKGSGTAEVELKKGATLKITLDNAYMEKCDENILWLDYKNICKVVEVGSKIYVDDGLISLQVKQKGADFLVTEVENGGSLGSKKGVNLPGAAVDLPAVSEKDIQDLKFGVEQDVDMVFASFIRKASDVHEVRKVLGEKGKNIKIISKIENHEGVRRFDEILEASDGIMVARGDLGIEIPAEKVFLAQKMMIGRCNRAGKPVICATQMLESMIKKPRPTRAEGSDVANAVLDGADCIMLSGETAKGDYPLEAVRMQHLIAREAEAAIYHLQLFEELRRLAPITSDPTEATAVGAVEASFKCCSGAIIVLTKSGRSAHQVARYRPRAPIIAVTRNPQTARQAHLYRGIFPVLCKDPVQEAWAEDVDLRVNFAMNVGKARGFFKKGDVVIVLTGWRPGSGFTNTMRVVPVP
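Purified hPK-M2 (>95% pure) converted ADP (0.1 mM final) to ATP with 0.5 mM PEP in 50 mM imidazole pH7.2, KCl, MgCl2, Tween 20, BSA; 1 h at room temperature. ATP detected by Kinase-Glo luminescence.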
IL2 activator: activators of IL-2 | activation, % (series mostly up to about 46 µM) | actives 0.065% (n = 360,000) | IL-2 activation reporter assay, cell-based qHTS; stimulated with anti-CD3/CD4/CD28 beads; in transgenic mouse T cells | AID 652025; in the data active = activation above about 50%; inconclusive = mostly about 30% to 49%
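Quantitative HTS in unstimulated transgenic mouse T cells, with memory T cells as non-tolerant control and PMA/ionomycin as tolerance-bypass control. Compound pretreatment lasted 60 minutes before 18 h bead stimulation; EGFP/DsRed fluorescence read.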
GCN5L2 inh: blocks human GCN5L2 histone acetyltransferase | Q92830 | actives 0.21% (n = 390,000) | GCN5L2 HAT assay, ThioGlo1 CoA-SH fluorescence | Potency, µM (doses to about 58.9 µM), hits mostly inhibitors
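GCN5L2 (20nM final) in 50mM HEPES, 0.1mM EDTA pH 7.5, 0.01% Tween-20 was preincubated 15 min at room temperature with compound, then given ThioGlo1 (50uM), H3(1-25) peptide (75uM) and acetyl-CoA (70uM); CoA-thiol fluorescence (Ex340/Em540) was read at 0 and 20 min.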
Vif-APOBEC3F blk: inhibitors of Vif-A3F interaction | AID 602313 | actives 0.2% (n = 390,000) | Potency, µM (top dose mostly 46.1 µM) | HeLa A3F-eYFP + Vif (tagged APOBEC3F with the HIV-1 protein that degrades it), YFP fluorescence increase; note: nearly all actives have a fitted effect of over 65% in size
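HeLa cells stably expressing A3F-eYFP plus Vif, plated and incubated overnight at 37 deg C, then exposed to compounds overnight at 37 deg C. Blocked degradation read as raised yellow fluorescence (Ex 488/Em 500-530).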
Numbers stand for hits. Only some compounds are listed: those with a hit (about 0.77% of all), similar ones and a draw of the others. Unless noted, calls come from the whole dose curve; as a rule, active = well fitted curve in the direction sought with a large enough effect; inconclusive = small, poorly fitted or top-dose-only effect, or another doubt; inactive = no such curve, though single readings can be large; an effect the other way counts as inactive or inconclusive.

Results for CN(C)c1ccc(/C=C/[N+](=O)[O-])cc1 ?
GoLoco inh red: inactive; Vif-A3G inh: inactive; PKM2 activator: inactive; IL2 activator: 97; GCN5L2 inh: inactive; Vif-APOBEC3F blk: inconclusive

What do the screens show for `COc1cccc(-n2c(O)c(C=NCCN3CCOCC3)c(=O)[nH]c2=O)c1`?
GoLoco inh red: inactive; Vif-A3G inh: inactive; PKM2 activator: inactive; IL2 activator: inactive; GCN5L2 inh: 14µM; Vif-APOBEC3F blk: inactive

How did Clc1ccc(CSC(Cn2ccnc2)c2ccc(Cl)cc2Cl)cc1 (stereo unspecified) do in these assays?
GoLoco inh red: inactive; Vif-A3G inh: inactive; PKM2 activator: inactive; IL2 activator: inactive; GCN5L2 inh: inactive; Vif-APOBEC3F blk: inactive

Results for [CH3][Hg][Cl] ?
GoLoco inh red: 25µM

What do the screens show for `Cc1ccc(-n2sc3ccccc3c2=O)cc1`?
GoLoco inh red: 10µM; Vif-A3G inh: inactive; PKM2 activator: inactive; IL2 activator: inactive; GCN5L2 inh: 7.1µM; Vif-APOBEC3F blk: inactive

How did Cc1ccc(CNC(=O)c2ccc(Nc3nc4ccccc4n4nnnc34)cc2)cc1 do in these assays?
Vif-A3G inh: inactive; GCN5L2 inh: inactive; Vif-APOBEC3F blk: inconclusive

What do the screens show for `CCOc1ccc(N=C2SCCCN2C)cc1`?
GoLoco inh red: 18µM; Vif-A3G inh: inactive; PKM2 activator: inactive; IL2 activator: inactive; GCN5L2 inh: inactive; Vif-APOBEC3F blk: inactive

Results for O=C1NC(=O)C(=Cc2ccc(Sc3ccccc3)o2)C(=O)N1 ?
GoLoco inh red: inactive; Vif-A3G inh: inconclusive; PKM2 activator: 20µM; IL2 activator: inactive; GCN5L2 inh: inactive; Vif-APOBEC3F blk: inactive

How did Cc1ccccc1-n1c(/C=C/c2ccc(N(C)C)cc2)nc2ccccc2c1=O do in these assays?
Vif-A3G inh: 3.2µM; GCN5L2 inh: inactive; Vif-APOBEC3F blk: inconclusive

How did CCCCCn1c(NC(=O)c2ccco2)c(C(=O)OCC)c2nc3ccccc3nc21 do in these assays?
GoLoco inh red: inactive; Vif-A3G inh: 11µM; PKM2 activator: inactive; IL2 activator: inactive; GCN5L2 inh: inactive; Vif-APOBEC3F blk: inconclusive

What do the screens show for `Clc1ccc(CS[C@@H](Cn2ccnc2)c2ccc(Cl)cc2Cl)cc1`?
GoLoco inh red: inactive; GCN5L2 inh: 13µM

How did Cc1ccc(OCC(=O)N2CCN(C3CCC(c4ccccc4)CC3)CC2)cc1 (stereo unspecified) do in these assays?
GoLoco inh red: inactive; Vif-A3G inh: inactive; PKM2 activator: inactive; IL2 activator: inactive; GCN5L2 inh: inactive; Vif-APOBEC3F blk: inactive

How did COCCCn1c(=O)/c(=C\c2ccccc2OC(F)F)s/c1=C(/C#N)C(=O)NCCOC do in these assays?
GoLoco inh red: inactive; Vif-A3G inh: inactive; PKM2 activator: inactive; IL2 activator: inconclusive; GCN5L2 inh: inactive; Vif-APOBEC3F blk: 25µM

What do the screens show for `CN(C)c1ccc(/C=C/C=C2/C(=O)NC(=O)N(c3ccccc3)C2=O)cc1`?
GoLoco inh red: inactive; Vif-A3G inh: inconclusive; PKM2 activator: inactive; IL2 activator: inactive; GCN5L2 inh: inactive; Vif-APOBEC3F blk: 7.9µM

What do the screens show for `CN1C(=O)C(=Cc2coc3ccccc3c2=O)C(=O)N(C)C1=O`?
GoLoco inh red: inactive; Vif-A3G inh: inactive; PKM2 activator: inactive; IL2 activator: inactive; GCN5L2 inh: inactive; Vif-APOBEC3F blk: inactive

How did CCCCNC(=O)/C(C#N)=c1\s/c(=C\c2ccccc2OC(F)F)c(=O)n1CCCOC do in these assays?
GoLoco inh red: inactive; Vif-A3G inh: inconclusive; PKM2 activator: inactive; IL2 activator: inactive; GCN5L2 inh: inactive; Vif-APOBEC3F blk: 8.9µM

Results for O=C(O)CNC(=O)[C@@H](CS)Cc1ccccc1 ?
GoLoco inh red: inactive; GCN5L2 inh: 13µM

How did Cc1ccccc1-n1c(/C=C/c2c(C)[nH]c3ccccc23)nc2ccccc2c1=O do in these assays?
Vif-A3G inh: inactive; GCN5L2 inh: inactive; Vif-APOBEC3F blk: inactive

Results for COC(=O)C1=C(c2ccc(OC(F)(F)F)cc2)C[C@@H]2CC[C@H]1N2C(=O)N1CCCCC1 ?
Vif-A3G inh: inactive; IL2 activator: inactive; GCN5L2 inh: inactive; Vif-APOBEC3F blk: inactive

What do the screens show for `C/C(=C\c1ccc(N(C)C)cc1)[N+](=O)[O-]`?
GoLoco inh red: inactive; Vif-A3G inh: inconclusive; PKM2 activator: inactive; IL2 activator: inactive; GCN5L2 inh: inactive; Vif-APOBEC3F blk: inactive

How did COCOC1CCC2C3CCC4=CC(=O)CCC4=C3C=CC12C (stereo unspecified) do in these assays?
Vif-A3G inh: inactive; IL2 activator: inactive; Vif-APOBEC3F blk: inactive

Results for O=C1NC(=O)N(c2ccccc2)C(=O)/C1=C/C=C/c1ccco1 ?
GoLoco inh red: inactive; Vif-A3G inh: inconclusive; PKM2 activator: inconclusive; IL2 activator: inactive; GCN5L2 inh: inactive; Vif-APOBEC3F blk: inactive

How did CNc1ccc2oc(C[C@H]3O[C@@]4(CC[C@H]3C)O[C@H]([C@H](C)C(=O)c3ccc[nH]3)[C@H](C)C[C@H]4C)nc2c1C(=O)O do in these assays?
GoLoco inh red: inactive; Vif-A3G inh: inactive; PKM2 activator: inactive; IL2 activator: inactive; GCN5L2 inh: inconclusive; Vif-APOBEC3F blk: inactive

What do the screens show for `Fc1ccccc1CN1Cc2ccccc2-n2nncc2C1`?
Vif-A3G inh: inactive; IL2 activator: inactive; Vif-APOBEC3F blk: inactive

Results for C[C@H](NC(=O)[C@@H](N)Cc1ccc(O)cc1)C(=O)NCC(=O)N(C)[C@@H](Cc1ccccc1)C(=O)NCCO ?
GoLoco inh red: inactive; GCN5L2 inh: inactive

Results for CCCCCCn1c(O)c(C=Nc2ccccc2N2CCOCC2)c(=O)[nH]c1=S ?
GoLoco inh red: inactive; Vif-A3G inh: inactive; PKM2 activator: inactive; IL2 activator: 59; GCN5L2 inh: inactive; Vif-APOBEC3F blk: inconclusive

What do the screens show for `O=C1OC(c2ccc(O)c(S(=O)(=O)O)c2)(c2ccc(O)c(S(=O)(=O)O)c2)c2c(Br)c(Br)c(Br)c(Br)c21`?
GoLoco inh red: inactive; GCN5L2 inh: 28µM

How did CC(N)Cc1c[nH]c2ccc(O)cc12 (stereo unspecified) do in these assays?
GoLoco inh red: inactive; Vif-A3G inh: inactive; IL2 activator: inactive; GCN5L2 inh: inactive; Vif-APOBEC3F blk: inactive

How did CN1/C(=C\C=C2C(=O)NC(=O)NC2=O)C(C)(C)c2ccccc21 do in these assays?
GoLoco inh red: inactive; Vif-A3G inh: inconclusive; PKM2 activator: inactive; IL2 activator: inconclusive; GCN5L2 inh: inactive; Vif-APOBEC3F blk: 11µM

Results for CCCCn1c(O)c(/C=N/N2CCOCC2)c(=O)[nH]c1=S ?
GoLoco inh red: inactive; Vif-A3G inh: inactive; PKM2 activator: inactive; IL2 activator: inactive; GCN5L2 inh: inactive; Vif-APOBEC3F blk: inactive

What do the screens show for `OCCNCCc1c[nH]c2ccc(OCc3ccccc3)cc12`?
Vif-A3G inh: inactive; IL2 activator: inactive; GCN5L2 inh: inactive; Vif-APOBEC3F blk: inactive
